Source: PubChem
CR mimetic SO: lowers age-related superoxide in aged yeast cells; 330,000 compounds, 0.18% hits; superoxide response (% of plate mean), % at 10 µM; S. cerevisiae aged cells, superoxide DHE fluorescence; active compounds read low;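 active = superoxide response under a set limit, about three screen SD below normal, cut at about 65% in these data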;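 also: yeast aged for seven days with compound at 30 °C before DHE staining; 100% = average MFI of all compound-treated wells on the plate with controls excluded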
UBC13 polyUb: blocks human UBC13 polyubiquitin chain formation; 330,000 compounds, 0.47% hits; AID 485273; inhibition, % at 20 µM; TR-FRET; in the data active = inhibition above about 45%, passing the limit was not always enough; inconclusive = no clear call, values can overlap the other calls
Target sequence (P61088 whole entry, looked up): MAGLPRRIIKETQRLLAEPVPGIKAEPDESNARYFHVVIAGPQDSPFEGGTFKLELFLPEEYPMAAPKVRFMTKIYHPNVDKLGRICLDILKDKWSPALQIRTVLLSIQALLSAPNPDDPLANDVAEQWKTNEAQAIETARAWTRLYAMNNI
NALP1 inh: inhibitors of NALP1 inflammasome in yeast; S. cerevisiae NALP1/ASC/caspase-1 growth, X-gal OD620, 72 h; inhibition, % at 10 µM; 280,000 compounds, 0.61% hits; AID 2071; in the data active = inhibition mostly above about 24%, no sharp cut-off; inactive = mostly below about 32%
GRIN3A LBD mod: NR3A (human) ligand-binding domain modulation; NR3A LBD differential scanning fluorimetry, Tm shift; 0% = protein alone, 100% = glycine-bound protein; Tm shift relative to glycine control, % at 25 µM; AID 1259313; 340,000 compounds, 2.5% hits;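 active = melting temperature shift of at least 10% of the positive control shift, at one fixed dose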
dFosB act: enhances mouse delta FosB homodimer DNA binding | purified delta FosB, TAMRA-CDK5 oligo fluorescence polarization; percent of positive-control signal above neutral wells | activation, % at 25 µM | 340,000 compounds, 0.99% hits;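 active = mean activation above about 17%, with every replicate also reaching it, limit read from the data, passing the limit was not always enough; inconclusive = only one of the two conditions met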
Target sequence (P13346 whole entry, looked up): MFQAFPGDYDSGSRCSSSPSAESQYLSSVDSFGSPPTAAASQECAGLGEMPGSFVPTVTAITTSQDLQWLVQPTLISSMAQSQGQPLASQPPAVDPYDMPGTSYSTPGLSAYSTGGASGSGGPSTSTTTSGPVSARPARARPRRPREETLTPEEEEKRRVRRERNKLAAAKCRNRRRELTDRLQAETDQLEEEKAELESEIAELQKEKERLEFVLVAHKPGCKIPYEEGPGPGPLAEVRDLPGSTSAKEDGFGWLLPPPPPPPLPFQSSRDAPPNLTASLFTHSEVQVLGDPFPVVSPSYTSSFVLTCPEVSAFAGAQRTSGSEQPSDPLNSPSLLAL
* hit, by the source's call; ? = inconclusive; nt = not tested or not shown. Most compounds without a hit are left out; they make up all but 4.3% or so of the library.

SMILES	CR mimetic SO	UBC13 polyUb	NALP1 inh	GRIN3A LBD mod	dFosB act
O=C(NC(Cc1c[nH]c2ccccc12)C(=O)O)/C(=C/c1ccc(F)cc1)NC(=O)c1ccccc1 (stereo unspecified)	93	20	nt	0	0
CCOC(=O)Cn1c(=O)cc(C)c2ccccc21	98	-4	-12	-2	-9
C#CCOCCOCCOCCNc1nc(N2CCN(C(=O)CCCCCCCCCCNC(=O)[C@H](CCCCN)n3cc(CCO)nn3)CC2)nc(N2CCN(C(=O)CCCCCCCCCCNC(=O)[C@H](CCCCN)n3cc(C[C@@H](C)CC)nn3)CC2)n1	108	130*	nt	20*	nt
COc1ccccc1NC(=O)c1ccc(Br)o1	121	0	28*	-3	6
CCCCN(Cc1ccccc1)C(=O)C1CCN(S(=O)(=O)c2c(C)noc2C)CC1	118	2	37*	-3	-2
CCN(CC)c1ccc(/C=N/NC(=O)c2c[nH]c3ccccc23)cc1	107	-2	17	9	-10
CC(C)c1cc(C(C)C)n2nc(N)nc2n1	98	6	19	10*	-3
COC(=O)[C@@]1(Cc2ccc(F)cc2)[C@H]2c3cc(C(=O)N4CCCC4)n(CCc4c[nH]c5ccc(OC)cc45)c3C[C@H]2CN1C(=O)c1ccccc1	93	0	25	nt	nt
COc1cc(/C=N/NC(=O)c2ccccc2)ccc1O	95	-11	-21	2	-4
CC(=O)Nc1ccc(NC(=O)C(C)OC(=O)CN(C)S(=O)(=O)c2ccc(Cl)cc2)cc1 (stereo unspecified)	105	0	-4	15*	-1
COc1ccc(OC)c(NC(=O)/C=C/c2ccccc2[N+](=O)[O-])c1	122	11	36	0	-5
O=C(Nc1ccccc1N1CCOCC1)c1ccc([N+](=O)[O-])o1	114	-9	10	19*	0
COc1ccc(S(=O)(=O)N2CCc3ccccc3C2)cc1C(=O)O	84	5	39	1	0
N#Cc1ccc[n+](CC(=O)c2ccc(NC(=O)c3ccccc3)cc2)c1	94	-5	-6	-1	-1
O=[N+]([O-])c1ccc(Cl)c2cccnc12	110	-4	0	12*	-1
N#C/C(=C(/O)COC(=O)c1ccc(O)cc1)c1nc2ccccc2[nH]1	99	-10	8	-2	-7
CCOc1ccnc2c1c(=O)n(Cc1cc(OC)cc(OC)c1)c(=O)n2C	92	-6	17	1	5
COc1ccccc1/C=C/C=N/n1c(C2CCCCC2)n[nH]c1=S	97	-19	36	13*	-4
Cc1ccnc(NCc2ccc(Cl)cc2)c1	100	6	15	-1	5
CC(=O)Nc1ccccc1-c1nc2ccccc2nc1OCC(=O)c1ccc(Br)cc1	113	-8	-1	1	12
CCCc1nn(C)c(C(=O)Nc2cccc(Cl)c2)c1Cl	103	7	28	-8	1
Cc1ccc(C(=O)NC(C)c2ccccc2)cc1S(=O)(=O)N1CCOCC1 (stereo unspecified)	98	-2	8	0	-2
COC(=O)C(Cc1ccc(O)cc1)NC(=O)NC12CC3CC(CC(C3)C1)C2 (stereo unspecified)	93	-2	18	-1	-1
COc1ccc(-c2nc(CS(=O)CC(=O)NCc3ccc4c(c3)OCO4)c(C)o2)cc1OC (stereo unspecified)	117	-6	15	-1	-15
CCOC(=O)C1=NN(C(C)=O)C2(CC(=O)N(c3cc(C)cc(C)c3)C2=O)C1 (stereo unspecified)	96	-6	35	13*	-1
SMILES	CR mimetic SO	UBC13 polyUb	NALP1 inh	GRIN3A LBD mod	dFosB act
O=C1OCCN1C(=O)[C@H]1[C@H](c2ccc(F)cc2)C(c2ccc(F)cc2)=NN1c1ccc(Br)cc1	45*	?	21	-4	-2
O=C(N/N=C/c1ccc([N+](=O)[O-])cc1)c1cc2ccccc2o1	108	-4	8	5	2
CC(C)=CCC/C(C)=C/CNC(=O)C[C@H]1C[C@H](C(=O)N(C(C)C)C(C)C)[C@@]2(C)c3[nH]c4cc(-c5ccco5)ccc4c3CCN2C1=O	104	nt	nt	-1	-14
COc1ccc(Cc2c(N)nc(N)nc2N)cc1	86	5	-3	-2	-7
COC(=O)CC(N)c1ccc(OC)c2ccccc12 (stereo unspecified)	101	2	36*	0	3
O=C(O)C1CCCCC1C(=O)NCCc1ccncc1 (stereo unspecified)	107	3	3	6	0
O=C(Nn1c(O)c(C=C2N=c3ccccc3=N2)sc1=S)c1ccccc1	114	-23	-4	23*	4
Cc1ccc(C)c(NC(=O)CCN2CC(C)CC(C)C2)c1 (stereo unspecified)	89	0	38*	-3	-1
CC(C)Sc1nsc2nc(=O)c(/C=C3\C=Nc4ccccc43)c(N)n12	101	-7	8	25*	-19
CCOc1ccc(/C=C/C(=O)Nc2cccc(C(C)=O)c2)cc1	108	3	13	29*	-3
NNC(=O)c1ccc2nc(-c3ccc(Br)cc3)cn2c1	130	-8	39*	-1	-18
Nc1ccc(S(=O)(=O)Nc2nccc(/C=C/c3ccc([N+](=O)[O-])cc3)n2)cc1	92	2	22	-1	-3
COc1ccc(OC)c(NS(=O)(=O)c2ccc(NC(=O)c3ccc(NS(C)(=O)=O)cc3)cc2)c1	101	9	14	21*	15
COc1cc(/C=C2\C(=N)N3N=C(S(C)(=O)=O)SC3=NC2=O)cc(OC)c1OCCOc1ccccc1C	107	-16	10	33*	-10
O=C1OCCN1C(=O)[C@H]1[C@H](c2ccc(Cl)cc2)C(c2ccc(F)cc2)=NN1c1ccccc1	115	nt	nt	0	-20
Cc1ccc(C(O)Cn2nc(C)cc2C)cc1 (stereo unspecified)	98	-11	nt	-2	-5
COC(=O)c1[nH]c2c(c1C)C(=O)CCC2	106	-2	33*	1	2
COCc1c(C(=O)N/N=C/c2cccc3ccccc23)nnn1-c1nonc1N	102	-1	1	31*	8
CCOc1ccc(S(=O)(=O)NCc2ccncc2)cc1NC(=O)c1ccccc1F	112	8	21	0	-7
O=C(Nc1ccccc1)OCc1cnc(Cl)s1	116	12	-9	0	-84
O=c1cc(CNCCCO)c2ccccc2[nH]1	101	-11	26*	0	5
COc1cccc(/C=N/Nc2cc(Cl)nc(C)n2)c1O	73	-5	1	-1	-8
COc1ccc(CCN(C)CCCN2CC(c3ccccc3)CC2=O)cc1OC (stereo unspecified)	71	0	22*	-1	2
CN(C)C(=O)CCc1ccc2c3c([nH]c2c1)[C@]1(CCc2ccccc2)[C@@H](C(=O)N2CCCCC2)C[C@H](CC(=O)NCc2ccco2)C(=O)N1CC3	105	nt	nt	2	-2
O=C1C(=O)N(c2ccccn2)C(c2cccc(F)c2)/C1=C(/O)c1ccccc1 (stereo unspecified)	101	1	12	-2	-3
Nc1ncn(CC(=O)c2ccccc2)n1	106	1	5	0	-1
COc1ccc(C2=NOC(C(=O)Nc3cc(C)on3)C2)cc1OC (stereo unspecified)	93	-2	nt	1	-5
